VP16 counter – inhibits Gal4-VP16 luciferase reporter, ROR gamma counter-screen. Drosophila S2 Gal4-VP16 UAS-luciferase, luminescence, 20 h. 310,000 compounds, 3.5% hits. Potency, µM (titrated, usually from 53.6 µM), for the others: at the top dose activity, negative = inhibition, actives largely listed as inhibitors. AID 2546;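 note: Gal4-VP16 expression switched on by copper sulfate through the metallothionein promoter; nearly all actives have a fitted effect of over 50% in size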
KinaseGlo FLuc – Kinase-Glo luciferase inhibition (counter-screen). Kinase-Glo luciferase, ATP luminescence, 8 min. Potency, µM (top dose mostly 38.3 µM), for inactives: at the top dose activity change, negative = inhibition, hits mostly inhibitors. 200,000 compounds, 0.28% hits; note: nearly all actives have a fitted effect of over 60% in size
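Kinase-Glo luciferase light output from ATP and luciferin was measured with 10 uM ATP, within the enzyme's linear range. Buffer: 50 mM imidazole pH 7.2, 50 mM KCl, 7 mM MgCl2, 0.01% Tween 20, 0.05% BSA; luminescence read after 8 min at ambient temperature.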
RORgamma inh – ROR gamma (mouse) transcription inhibition; Drosophila S2 Gal4-RORgamma UAS-luciferase reporter, 20 h; Potency, µM (doses to about 53.6 µM), for inactives: top-dose activity change, negative = inhibition, most hits filed as inhibitors; 310,000 compounds, 5.4% hits; note: nearly all actives have a fitted effect of over 60% in size
Target sequence (P51450 whole entry, looked up, the tested form may be a part): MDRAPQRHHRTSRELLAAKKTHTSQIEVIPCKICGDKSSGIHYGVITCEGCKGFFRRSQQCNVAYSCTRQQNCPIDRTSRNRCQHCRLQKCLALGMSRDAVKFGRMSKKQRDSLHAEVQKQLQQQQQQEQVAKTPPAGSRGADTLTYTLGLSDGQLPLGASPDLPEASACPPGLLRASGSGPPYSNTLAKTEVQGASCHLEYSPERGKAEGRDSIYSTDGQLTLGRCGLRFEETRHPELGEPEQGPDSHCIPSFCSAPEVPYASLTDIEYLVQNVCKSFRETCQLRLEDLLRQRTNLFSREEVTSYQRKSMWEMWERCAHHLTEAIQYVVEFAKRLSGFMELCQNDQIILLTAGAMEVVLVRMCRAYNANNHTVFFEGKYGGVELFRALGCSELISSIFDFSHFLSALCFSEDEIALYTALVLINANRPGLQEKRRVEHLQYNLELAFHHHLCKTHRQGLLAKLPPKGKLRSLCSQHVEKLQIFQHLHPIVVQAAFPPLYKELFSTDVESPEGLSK
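Read-out: Photinus luciferase luminescence; inhibitors lower reporter signal. Insect Schneider cells with Gal4-ROR gamma fusion under metallothionein promoter, UAS reporter; 700 uM final copper sulfate induction, 20 hr, ambient temperature.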
Starred values were filed as active, the others as inactive; ? = inconclusive; / = not tested or not shown; [ ] = remark or other dose. A selection: hits, their analogues and other compounds. The true share with any hit is near 6.2%. Calls come from the whole dose curve; as a rule, active = well fitted curve in the direction sought with a large enough effect; inconclusive = small, poorly fitted or top-dose-only effect, or another doubt; inactive = no such curve, though single readings can be large; an effect the other way counts as inactive or inconclusive. % is set by controls: 0 for no effect and ±100 for the full control effect; potency is the fitted concentration of half-maximal effect.

SMILES | VP16 counter | KinaseGlo FLuc | RORgamma inh
O=C(O)c1ccc(N/N=C/C(Br)=C/c2ccccc2)cc1 | 10µM* | / | 8.91µM*
COCC(=O)N1CCC2(CCCN(c3ncccn3)C2)CC1 | -2.8% | 0.9% | 0.1%
O=C(Nc1ccc(NC(=O)c2ccco2)nc1)c1cccnc1 | ? | -0.6% | 0.794µM*
COc1ccc(Cl)cc1NC(=O)CNCc1cccs1 | -8.0% | / | 5.4%
COc1ccc(Nc2nc(CN3CCOCC3)nc3sc4c(c23)CCC(C)C4)cc1OC (stereo unspecified) | -8.0% | -6.8% | -4.1%
O=C(/C=C/c1ccccc1)/C=C/c1ccccc1 | ? | -4.2% | ?
Cc1ccc(NC(=O)Cn2cc(C=O)c3ccccc32)cc1C | 3.4% | / | 29.3%
C/C=C(\CS(=O)(=O)c1ccccc1)S(=O)(=O)c1ccccc1 | 6.31µM* | 0.9% | 3.55µM*
COc1ccc(CN2CCNC(=O)C2CC(=O)NCC2CCOCC2)cc1C (stereo unspecified) | -3.8% | / | -1.0%
Cc1cc(C)n(C(=O)COc2ccccc2[N+](=O)[O-])n1 | 4.2% | / | 5.4%
COc1ccc(CN2CCN(Cc3ccc(C(F)(F)F)cc3)CC2)cc1 | 3.4% | / | 14.2%
CC(=O)Nc1cccc(Oc2ncccc2[N+](=O)[O-])c1 | -1.9% | / | -0.9%
COc1ccc(C(=O)Cn2c(C(=O)/C=C/c3ccccc3)nc3ccccc32)cc1 | ? | -2.9% | 3.98µM*
O=C(Nc1ccccc1C(=O)N1CCCCCC1)c1cccc([N+](=O)[O-])c1 | -7.7% | / | 16.4%
CCCN(C(=O)c1ccc2c(SCC(=O)O)c3c(nc2c1)CCC3)c1cccc(C)c1 | 1.8% | / | -2.4%
S=C(NCc1cccnc1)Nc1ccc(Oc2ccc(Cl)cc2)cc1 | ? | / | -0.8%
S=C(Nc1ccc(Cl)c(Cl)c1)NC1CCCCC1 | 5.62µM* | 10.5% | 2.51µM*
Cc1c(C)n(CCC#N)c2ccc(Cl)cc12 | 12.1% | 2.6% | 21.9%
CCOC(=O)N/N=C\c1ccc([N+](=O)[O-])s1 | 2.5% | 1.8% | -14.1%
C=CCN1CCCC1CNC(=O)c1cc(S(N)(=O)=O)cc(OC)c1OC (stereo unspecified) | -4.7% | / | -22.7%
O=c1c2ccccc2nc(/C=C/c2ccc([N+](=O)[O-])o2)n1CCCO | 7.08µM* | -0.8% | 8.91µM*
COc1ccc(NC(=O)NNC(=O)c2ccc(Cl)cc2Cl)cc1OC | -1.9% | -1.3% | 36.4%
CCC1CCCCN1Cc1ccc(OC)c(C)c1C (stereo unspecified) | 4.1% | -4.2% | 11.2µM*
CC(=O)c1c(C)[nH]c(C(=O)OCC(=O)Nc2ccc(Cl)cc2[N+](=O)[O-])c1C | 5.01µM* | -0.1% | ?
O=C(NC(=S)NNC(=O)c1cccs1)c1ccco1 | ? | -1.3% | 2.82µM*
SMILES | VP16 counter | KinaseGlo FLuc | RORgamma inh
CCCCOc1ccc(/C=N/NC(=S)Nc2cc(C)ccc2C)cc1 | 5.01µM* | -2.6% | 6.31µM*
CCCCc1nc2c(c3c1C[C@H](C)OC3)CN(S(=O)(=O)c1ccc(C#N)cc1)CC2 | / | -5.5%[7.66 µM] | /
CCCCn1c(SCC(=O)/C(C#N)=C(\C)N)nc2ccccc2c1=O | ? | 0.8% | ?
COc1ccc(NC(=S)c2ccncc2)cc1 | 5.4% | -0.5% | 32.8%
CCCCCC(=O)NNC(=O)Cc1ccc([N+](=O)[O-])cc1 | -11.7% | / | 17.8%
COC(=O)c1ccc(C2c3c(oc4ccc(Cl)cc4c3=O)C(=O)N2CCN2CCOCC2)cc1 (stereo unspecified) | 4.8% | / | -1.0%
COc1ccc(S(=O)(=O)N2CCCCCC2)cc1NC(=O)Cc1cc(OC)c(OC)c(OC)c1 | 4.7% | -5.3% | ?
Cc1nc2sc3c(c2c(=N)n1N)CC(C)(C)OC3 | -8.7% | 0.8% | -3.3%
COc1ccc(C2NN=C(c3ccc(C)cc3)S2)cc1OC (stereo unspecified) | ? | -26.0% | 2µM*
CCN(CC)CCCCn1c(-c2ccccc2)nc2c(Nc3ccccc3)nc(C)nc21 | -3.0% | -0.2% | -3.2%
CC(=O)N1C2(C=CC1(C)C(=O)NCCN1CCOCC1)CCCCC2 (stereo unspecified) | 6.7% | -3.0% | 5.9%
CCOc1ccc(OCC)c(NC(=O)CSc2nc3cccnc3n2C)c1 | 2.1% | 15.2% | ?
O=C(N/N=C/c1cccnc1)c1cccc(S(=O)(=O)Nc2cccc(Cl)c2)c1 | 3.9% | -0.1% | 9.9%
Cc1cc(N2CCC(C)CC2)nc(-n2nc(C)cc2C)n1 | 1.26µM* | 1.7% | 0.398µM*
CCOC(=O)N/N=C1/C[C@@H](O)[C@@H](O)[C@@H]2[C@@H]3C(=O)N(Cc4ccccc4)C(=O)[C@H]3CC[C@@H]12 | -3.9%[10 µM] | / | 5.7%[10 µM]
Cc1ccc2cccc(NC(=S)NC(=O)c3ccccc3)c2n1 | 7.94µM* | -1.6% | 1.78µM*
CCN1CCN(c2nc(-c3ccc(F)cc3)cc(=O)[nH]2)CC1 | -4.7% | / | -7.3%
Cc1ccc(-c2nnc(SCC(=O)CC(=O)Nc3ccccc3)n2-c2ccccc2)cc1 | ? | 3.6% | 3.55µM*
CCOc1ccc2nnnn2n1 | -1.6% | 3.9% | -25.1%
C#CCn1cc(/C=N/Nc2nc3ccccc3[nH]2)c2ccccc21 | ? | 4.5% | 15.8µM*
O=C(CC1S/C(=N/N=C2CCCCCC2)NC1=O)Nc1ccccc1C(F)(F)F (stereo unspecified) | ? | / | 5.62µM*
O=C(NC(=S)Nc1ccccc1O)c1ccc(-c2ccc(Cl)cc2)o1 | 7.94µM* | -1.0% | 3.16µM*
Cc1nc(NCc2ccccc2)c2nc(-c3ccccc3)n(C3CCN(Cc4ccccc4)C3)c2n1 (stereo unspecified) | -12.3% | -1.4% | -16.8%
CCc1ccc(OCC2c3cc(OC)c(OC)cc3CCN2C(=S)NC)cc1 (stereo unspecified) | 5.8% | 0.8% | 11.2µM*
CCNc1ncc2nc(-c3ccc(Cl)cc3)c(=O)n(-c3ccccc3)c2n1 | -6.7% | -2.4% | 2.0%
SMILES | VP16 counter | KinaseGlo FLuc | RORgamma inh
COc1ccc(C2NC(=O)CS2)cc1OC (stereo unspecified) | -5.6% | 0.1% | 7.3%
C=C1c2ccccc2O[C@H](C(=O)OCC)C1OC (mixture of isomers) | 9.6%[96.6 µM] | -3.5%[39.9 µM] | 1.1%[96.6 µM]
NC(=O)Nc1ccc(C(=O)OCC(=O)NC2CCCCC2)cc1 | 6.6% | -2.0% | -2.2%
Cc1ccc(NC(=S)Nc2ccc(F)cc2)c(C)c1 | ? | -2.4% | 11.2µM*
COc1ccc2[nH]c(C(=O)N/N=C/c3ccccc3OC)cc2c1 | -13.7% | / | -5.0%
O=C(O)c1ccc(COc2ccc(CO)cc2Cl)cc1 | ? | 1.5% | ?
O=C(NNC1=Nc2ccccc2SC1)c1ccccc1F | 0.708µM* | / | 0.891µM*
O=c1c2ccccc2nnn1CSc1ccc2c(c1)OCCO2 | -10.3% | -5.7% | -16.3%
C/C(=N\NC(=O)CCc1ccccc1)C1C(=O)c2ccccc2C1=O | 2µM* | 1.1% | 0.562µM*
N#C/C(=C/c1ccc(N2CCOCC2)o1)c1nc2ccccc2[nH]1 | ? | -19.2% | -80.2%
O=C(NCCC1=CCCCC1)C(=O)NCc1ccncc1 | -19.6% | -3.5% | 10.5%
O=C(NC1CCCc2ccccc21)C1CCCC1 (stereo unspecified) | -3.1% | / | -6.5%
Cc1cccc(N(Cc2ccccc2)C(=O)CCl)c1 | -25.1% | 1.2% | 10µM*
CC1CCCC(NC(=O)COC(=O)c2cc(S(=O)(=O)N3CCCCC3)ccc2N2CCOCC2)C1C (stereo unspecified) | -1.7% | -3.7% | 8.4%

High-throughput results from PubChem BioAssay.
